Source: PubChem BioAssay (several laboratories)
An excerpt weighted towards active compounds, which were near 8.7% of everything screened.
PostGolgi yeast = phenotypic screen on post-Golgi transport, primary screen | post-Golgi transport phenotypic cell assay | 98,000 tested, 0.9% active | inhibition, % at 10 µM | AID 739, 2007;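 note: yeast cells grown in 1536-well plates; yeast grown about 18 h at 30C before absorbance read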
PostGolgi ctrl = growth inhibition of yeast control strain, primary screen, counter-screen for post-Golgi transport modulator project. efflux-deficient yeast background strain, growth absorbance A615, 16 h. inhibition, % at 10 µM. 98,000 tested, 5% active
Smad3 inh = Smad3/FoxH1 peptide binding inhibitors, primary screen, biochemical, TR-FRET; Mothers against decapentaplegic homolog 3 (Homo sapiens), P84022; TR-FRET Smad3/Dy647-FoxH1 peptide binding, europium anti-His; inhibition, % at 25 µM; 88,000 tested, 0.29% active; AID 630, 2007;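 active = compounds that reduce the energy-transfer binding signal between the protein and its labelled peptide by more than half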;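 note: 0% = Smad3 plus labelled peptide maximal FRET and 100% = peptide-only background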
Cav32 inh = Cav3.2 calcium influx blockers – cell-based, Fluo-4 calcium fluorescence, FDSS, MLSMR library, primary screen | Voltage-dependent T-type calcium channel subunit alpha-1H (Homo sapiens), O95180 | Cav3.2-expressing cells; stronger effect = lower value | B-score at 10 µM | 100,000 tested, 4% active | AID 449739, 2010;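 active = single-dose well whose peak fluorescence ratio is a statistical outlier from its plate by either plate-standardised score or position-corrected B-score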
TNAP act DEA = human TNAP enzyme activators, primary screen, biochemical, luminescent, intermediate phosphate acceptor level; purified TNAP, CDP-star luminescence, 100 mM DEA, 30 min; stronger effect = higher value; scale: 0 levamisole-inhibited, 1 vehicle-only enzyme; Alkaline phosphatase, tissue-nonspecific isozyme (Homo sapiens), P05186; activation factor at 20 µM; AID 813, 2007; 64,000 tested, under 10 active;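 active = activation factor of at least 2 at 20 µM, relative to controls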
DAT uptake mod = changed hDAT dopamine uptake under cocaine IC80, either direction, primary screen, cocaine antagonist project, cell-based, LLC-PK1 hDAT, [14C]-dopamine uptake, MLSMR; Sodium-dependent dopamine transporter (Homo sapiens), Q01959; LLC-PK1 hDAT cells, [14C]-dopamine uptake with cocaine IC80; actives deviate in either direction; B-score at 10 µM; 110,000 tested, 1.3% active; AID 449768, 2010;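 active = Z score or B-score, a plate-position-corrected score, falls beyond the plate's 99.7% confidence bounds, in either direction; inactive = both scores lie inside the 99.7% bounds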;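 note: scored against the spread of the other compound wells on the same plate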
Starred values were filed as active, the others as inactive; / = not tested or not shown. Cut-off read from the data, not from the text of the source, unless noted: active = inhibition above about 30%; inactive = the rest.

SMILES	PostGolgi yeast	PostGolgi ctrl	Smad3 inh	Cav32 inh	TNAP act DEA	DAT uptake mod
COc1ccc(CNC(=O)C(c2ccc(C)o2)N(Cc2cccs2)C(=O)Cc2cccs2)cc1 (stereo not given)	/	/	1	-7.6*	/	1.1
Cc1c(S(=O)(=O)N2CCN(C(c3ccccc3)c3ccccc3)CC2)c(=O)n(C)c(=O)n1C	1	27	0	-3.6	/	0.27
CCN(CC)C(=O)N1c2ccccc2C=Cc2ccccc21	1	26	7	-8.6*	/	-0.59
CC(C)c1ccc(NC(=O)C(c2ccc3c(c2)OCO3)N2CCC3(CC2)OCCO3)cc1 (stereo not given)	-2	11	1	-7.5*	1	0.8
CCSc1nc(C)cc(C)c1S(=O)(=O)c1ccccc1C	21	31*	/	-2.4	/	0.2
Cc1noc(C)c1CSc1nnc(-c2c[nH]c3ccccc23)n1-c1ccc(Cl)cc1	-7	3	8	0.67	1	-0.028
N#Cc1nc(-c2cccs2)oc1NCCc1ccccc1	0	34*	3	-3.9	0.8	-0.76
COC(=O)[C@@]1(Cc2ccc(OC)cc2)[C@H]2c3cc(C(=O)N(C)C)n(CCSCCO)c3C[C@H]2CN1C(=O)c1ccccc1	/	/	/	0.28	/	-0.11
CCOC(=O)N1CCC(Nc2ncnc3c2cnn3-c2ccc(C)cc2C)CC1	-8	15	-5	2.4	0.9	0.36
O=[N+]([O-])c1ccc(Sc2ccccc2Cl)nc1	1	0	/	-2.1	/	0.15
COC(=O)C(CCCCN1C(=O)C2C3C=CC(C3)C2C1=O)N1C(=O)C2C3C=CC(C3)C2C1=O (stereo not given)	-3	11	3	1.1	0.9	-0.93
CCCCN(C)C(=O)CS(=O)(=O)Cc1nc(-c2cccc(OC)c2)oc1C	3	1	0	-2	0.9	1.4
N#CCN1CCC/C1=C\[N+](=O)[O-]	-13	3	10	0.087	/	-0.43
CC(C)(C)c1ccc(NC(=O)COc2ccc(-n3ccnc3)cc2)cc1	73*	58*	0	0.0092	/	0.44
COC(=O)c1[nH]c2cc(OC)ccc2c1NC(=O)CN1CCN(c2cccc(C)c2)C(C)C1 (stereo not given)	0	37*	-3	-2.8	0.8	1.2
O=c1c2ccccc2n2cnnc2n1-c1ccccc1	-12	3	-3	-0.097	1	-1
CC(C)CCn1cnc2c1c(=O)n(C)c(=O)n2C	/	/	8	0.64	/	-0.34
COc1ccc(NC(=O)c2c(C)cc(=O)oc2C)c(OC)c1	-11	4	5	0.69	1	0.63
O=C1NC(=S)SC1=C1CCCC1	23	56*	-2	0.13	/	-0.15
C=CCn1c(SCc2c(C)noc2C)nc2sc3c(c2c1=O)CCCC3	-3	15	1	-3.8*	/	0.15
CCCc1nc2ccccc2c(=O)n1N	2	4	-1	0.041	/	1.6
CCNC(=O)CCCOc1ccc(Cl)cc1Cl	-2	36*	7	0.16	0.9	0.27
O=C(NC1=NCCS1)c1ccc(-c2ccc(Cl)cc2)o1	3	10	-1	-0.45	0.9	-0.71
CC(CC(=O)Nc1ccc2c(c1)OCCO2)c1ccccc1 (stereo not given)	-10	3	12	0.4	/	-0.91
C[N+]1(NCC[N@+]2(C)CCc3ccccc3C2)CCCCC1	/	/	95*	/	/	/
SMILES	PostGolgi yeast	PostGolgi ctrl	Smad3 inh	Cav32 inh	TNAP act DEA	DAT uptake mod
CCOCN(C(=O)Cn1c(COC)nc2ccccc21)c1c(C)cccc1CC	-3	27	-6	-3.3*	/	-0.62
Cc1cc(C)c(S(=O)(=O)N2CCC(C(N)=O)CC2)cc1C	1	14	-4	-0.51	/	-0.61
Cc1ccc(N=Cc2c(O)n(-c3ccc4c(c3)OCO4)c(=O)c3ccccc23)cc1	30*	6	-10	/	/	0.07
COc1ccc(CN2CCN(C(=O)C3CC(=O)N(C4CCCCCC4)C3)CC2)c(OC)c1OC (stereo not given)	-6	2	11	-1.6	1	-0.52
c1ccc(Nc2nnc(SCc3cccc4ccccc34)s2)cc1	-12	8	6	-0.18	/	-0.036
CCOC(=O)c1ccccc1N1C(=O)CSC1=S	-1	9	1	0.033	1	-0.57
Cc1nc(-c2ccccc2)sc1-c1nc(-c2cccs2)ncc1S(=O)(=O)c1ccccc1	9	10	/	-4.8*	/	-0.44
COCCN(C(=O)Cc1cccs1)C(C(=O)NCc1ccc(OC)cc1)c1ccc(C)cc1 (stereo not given)	-2	14	/	-1.2	/	-0.26
CC(C)[C@H](CO)Nc1nc(Nc2ccc(Cl)c(C(=O)O)c2)c2ncn(C(C)C)c2n1	/	/	/	0.52	/	-0.42
CCNc1nc(NC(C)(C)C)nc(SC(C(C)=O)C(C)=O)n1	2	9	6	-1.2	1	0.66
CCOC(=O)c1cnc(SC)nc1Sc1cc(Cl)ccc1Cl	33*	16	4	-1.9	/	-1.2
Cc1cccc(N(CC(=O)NCC2CCCO2)C(=O)CCC(=O)Nc2cc(C)on2)c1 (stereo not given)	-4	12	-17	-0.69	1	0.73
Cc1cc(=O)cc(C)n1-c1ccc2c(c1)nc(C)n2-c1ccccc1	/	/	-1	-0.016	1	0.38
CCOC(=O)N1CCN(C(=O)c2ccc3c(=O)n(Cc4ccc(OC)cc4)c(=S)[nH]c3c2)CC1	-5	0	-3	-4.1*	0.8	0.7
CCn1c(=O)c2c(O)cc(=O)oc2c2ccccc21	32*	2	/	1.2	/	-0.015
O=C(N/N=C/c1ccc2cccc(OCc3ccccc3)c2n1)c1ccc(Br)cc1	-10	8	/	-4*	/	/
CCCCNC(=S)NNC(=O)C12CC3CC(CC(C3)C1)C2	1	15	3	0.35	/	0.27
Cc1ccc(C2CC(=O)c3cnc(N4CCc5ccccc5C4)nc3C2)cc1 (stereo not given)	7	27	2	-3.5	/	1.5
CCS(=O)(=O)CCSc1nc2ccccc2s1	0	5	2	-0.84	0.9	-2.5
CCOC(=O)N1CCN(C(=O)CCCOc2ccccc2)CC1	6	0	8	0.015	0.9	-0.017
CCCCn1c(=O)[nH]c(=O)c2c1nc(-c1ccsc1)n2Cc1ccccc1	-6	31*	11	-0.74	/	0.81
COC(=O)c1c(C(=O)OC)c(-c2ccc(Cl)c(Cl)c2)n2c1CCC2	1	36*	/	-0.51	/	0.46
CCN(CC(=O)Nc1cccc(OC)c1)C(=O)c1ccc(C)s1	9	-5	/	0.98	/	-0.75
Cc1cc2nc(C3CCN(CC4COc5ccccc5O4)CC3)[nH]c2cc1C (stereo not given)	41*	34*	1	-6.3*	1.1	-0.063
